This passage reports growth results from PubChem BioAssay (NCI).

The panel holds about 83,000 compounds, 20% with a hit somewhere; the sample as a whole holds those more often.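 Each cell line was grown in a 96-well plate and treated with one concentration of compound for 48 hours. Values below 10 were considered active.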 A number with no mark means an inactive call. The source made the active and inactive calls.

Among the test systems are SK-MEL-2 melanoma; EKVX NSCLC; SN12C renal; UO-31 renal; TK-10 renal; ACHN renal; A498 renal; CCRF-CEM leukemia; RPMI-8226 leukemia; OVCAR-8 ovarian; OVCAR-5 ovarian; OVCAR-4 ovarian; SK-OV-3 ovarian; IGROV1 ovarian; OVCAR-3 ovarian; HS 578T breast; NCI/ADR-RES ovarian; SR leukemia; MOLT-4 leukemia; CAKI-1 renal.
Holding throughout (assay): NCI-60 one-dose screen, 48 h (100 = growth as untreated, 0 = no growth, -100 = all killed)
Settings in all cases: 10 µM unless noted

As for `CN1C(=O)NC(c2ccc(Cl)cc2)(c2ccc(Cl)cc2)C1=O`, the growth with SK-MEL-2 melanoma is 80.6%; with EKVX NSCLC, 91.5%; with SN12C renal, 103%; in the assay on UO-31 renal, 61.5%; in the assay with TK-10 renal, 129%; in the assay with ACHN renal, 108%. For the same compound, the growth is 110% in the assay with A498 renal; -30.3% (active) in the assay with CCRF-CEM leukemia; 84.2% with RPMI-8226 leukemia; 102% in the assay on OVCAR-8 ovarian; 112% in the assay with OVCAR-5 ovarian; 96.4% in the assay with OVCAR-4 ovarian. Besides, the growth in the assay with SK-OV-3 ovarian was 115%; with IGROV1 ovarian, 91%; in the assay on OVCAR-3 ovarian, 104%; in the assay with HS 578T breast it was 90.4%; in the assay on NCI/ADR-RES ovarian it was 86.8%.

With `Cc1cc(C(=O)c2ccccc2)cc(C)c1O`, the growth in the assay on SK-MEL-2 melanoma was 118%; in the assay with EKVX NSCLC, 112%; with SN12C renal it was 106%; in the assay with UO-31 renal it was 84%; in the assay with TK-10 renal it was 123%; in the assay on ACHN renal, 99.8%. The growth is 98% in the assay on A498 renal; -22.1% (active) in the assay on CCRF-CEM leukemia; 55.6% in the assay with SR leukemia; 81.2% in the assay on RPMI-8226 leukemia; 101% in the assay with OVCAR-8 ovarian; 99.5% in the assay on OVCAR-5 ovarian. For the same compound, the growth in the assay on OVCAR-4 ovarian was 86.8%; in the assay with SK-OV-3 ovarian, 101%; in the assay with IGROV1 ovarian, 103%; in the assay with OVCAR-3 ovarian it was 109%; with NCI/ADR-RES ovarian it was 104%.

Regarding `Cc1ccnc(Nc2nc3ccccc3[nH]2)n1`, the growth is 105% with SK-MEL-2 melanoma; 104% in the assay on EKVX NSCLC; 104% in the assay with SN12C renal; 104% in the assay on UO-31 renal; 113% in the assay with TK-10 renal; 106% in the assay on ACHN renal. The growth in the assay on CCRF-CEM leukemia is 93.3%; in the assay on SR leukemia, 97.1%; in the assay with RPMI-8226 leukemia, 94.1%; with OVCAR-8 ovarian, 106%; with OVCAR-5 ovarian it was 95.3%; in the assay with OVCAR-4 ovarian, 109%. Further, the growth with SK-OV-3 ovarian is 101%; in the assay with IGROV1 ovarian, 97.6%; in the assay on OVCAR-3 ovarian, 132%; in the assay on NCI/ADR-RES ovarian it was 112%.

`CC(C)OCC(CCl)OC(=O)Nc1ccccc1` (configuration not stated): the growth was 102% in the assay on SK-MEL-2 melanoma; 104% with EKVX NSCLC; 96.7% with SN12C renal; 80.9% in the assay on UO-31 renal; 91.7% with TK-10 renal; 105% in the assay on ACHN renal. Further, the growth in the assay with A498 renal is 103%; in the assay on MOLT-4 leukemia, 99.9%; in the assay on SR leukemia, 117%; in the assay with RPMI-8226 leukemia, 109%; in the assay on OVCAR-8 ovarian, 97.9%; in the assay on OVCAR-5 ovarian, 104%. Moreover, the growth in the assay with OVCAR-4 ovarian was 101%; with SK-OV-3 ovarian, 97.6%; with IGROV1 ovarian, 105%; in the assay with OVCAR-3 ovarian, 101%; in the assay on HS 578T breast, 114%; with NCI/ADR-RES ovarian, 107%.

For the compound `NC(CCl)=NCC12CC3CC(CC(C3)C1)C2`, the growth in the assay with SK-MEL-2 melanoma is -44.6% (active); in the assay with EKVX NSCLC it was -7.97% (active); in the assay on SN12C renal, 9.41% (active); in the assay on UO-31 renal it was -98.5% (active); in the assay on TK-10 renal, -2.27% (active); with ACHN renal it was 11.8%. In addition, the growth is 33% with A498 renal; -15.8% (active) in the assay on CCRF-CEM leukemia; -50.4% (active) in the assay with RPMI-8226 leukemia; -26.8% (active) in the assay with OVCAR-8 ovarian; 7.23% (active) with OVCAR-5 ovarian; 11.3% with OVCAR-4 ovarian. The growth with OVCAR-3 ovarian was -21.9% (active); in the assay on HS 578T breast it was 47.9%; in the assay on NCI/ADR-RES ovarian it was 3.54% (active).

As to `CC(C)c1ncc([N+](=O)[O-])n1C`, the growth was 127% with SK-MEL-2 melanoma; 126% in the assay with EKVX NSCLC; 109% in the assay on SN12C renal; 85.3% in the assay with UO-31 renal; 114% in the assay with TK-10 renal; 94.4% in the assay with CAKI-1 renal. Moreover, the growth is 102% in the assay on CCRF-CEM leukemia; 104% in the assay with MOLT-4 leukemia; 106% in the assay with SR leukemia; 102% in the assay with RPMI-8226 leukemia; 97.5% in the assay on OVCAR-8 ovarian; 103% in the assay on OVCAR-5 ovarian. Besides, the growth was 117% in the assay on OVCAR-4 ovarian; 112% in the assay with SK-OV-3 ovarian; 125% in the assay with OVCAR-3 ovarian; 80.1% in the assay with HS 578T breast; 108% in the assay on NCI/ADR-RES ovarian.

For `Cc1cc(Cl)cc(Cc2cc(Cl)cc(C)c2O)c1O`, the growth is -18.1% (active) with SK-MEL-2 melanoma; 53.9% in the assay with EKVX NSCLC; 2.59% (active) in the assay on SN12C renal; 7.78% (active) in the assay on UO-31 renal; 34.6% in the assay with TK-10 renal; 7.14% (active) in the assay with ACHN renal. In addition, the growth is 5.51% (active) in the assay with CCRF-CEM leukemia; -15.1% (active) with MOLT-4 leukemia; 1.17% (active) in the assay with SR leukemia; -22.8% (active) in the assay with RPMI-8226 leukemia; 48.2% in the assay with OVCAR-8 ovarian; 69% in the assay on OVCAR-5 ovarian. The growth in the assay on OVCAR-4 ovarian was 22.2%; in the assay with SK-OV-3 ovarian, 51.5%; in the assay with IGROV1 ovarian, 33.1%; in the assay on OVCAR-3 ovarian it was -2.69% (active); in the assay on HS 578T breast it was 4.77% (active); in the assay with NCI/ADR-RES ovarian it was -10.7% (active).

In the case of `C=COC(=O)CCOCC(CC)CCCC` (configuration not stated), the growth in the assay with SK-MEL-2 melanoma was 96.9%; with EKVX NSCLC, 110%; in the assay with SN12C renal, 104%; in the assay with UO-31 renal, 79.5%; with TK-10 renal, 103%; in the assay with ACHN renal, 106%. Further, the growth was 91.9% in the assay on A498 renal; 99.2% in the assay with SR leukemia; 53.2% with RPMI-8226 leukemia; 114% in the assay with OVCAR-8 ovarian; 103% in the assay with OVCAR-5 ovarian; 96.2% in the assay with OVCAR-4 ovarian. The growth in the assay on SK-OV-3 ovarian was 113%; with IGROV1 ovarian, 105%; in the assay on OVCAR-3 ovarian, 98%; in the assay on HS 578T breast, 105%; with NCI/ADR-RES ovarian it was 105%.

For the compound `O=C1C=C[C@H](O)[C@@]2(CO)O[C@@H]12`, the growth in the assay with SK-MEL-2 melanoma is -12.4% (active); in the assay on EKVX NSCLC it was 72.4%; in the assay on SN12C renal, 88.7%; with UO-31 renal, 48.1%; in the assay with TK-10 renal, 109%; in the assay on CAKI-1 renal, 40%. For the same compound, the growth in the assay with A498 renal was 101%; in the assay on CCRF-CEM leukemia, -51% (active); with MOLT-4 leukemia it was 26.9%; in the assay with OVCAR-8 ovarian, 78.2%; with OVCAR-5 ovarian, 126%; with OVCAR-4 ovarian it was 90%. Further, the growth with SK-OV-3 ovarian is 115%; with IGROV1 ovarian, 27.6%; in the assay on OVCAR-3 ovarian it was 55%; in the assay with HS 578T breast it was 100%; with NCI/ADR-RES ovarian it was 86.3%.
